This is an account of results in PubChem BioAssay (NCI).

Structures are written as SMILES. About 83,000 compounds went through this panel and 20% of them were active in at least one assay; those are over-represented in the sample as a whole.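 Interpretation: 100, growth as untreated; towards 0, rising growth inhibition; 0, no net growth; 0 to -100, cell death. Compounds scoring below 10 were considered active.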 A number with no mark means an inactive call. Active and inactive are the calls of the source.

What all share (assay): NCI-60 one-dose screen, 48 h (100 = growth as untreated, 0 = no growth, -100 = all killed)
Settings in all cases: 10 µM

Experiment [1] relates to HT29 colon.
Experiment [2] relates to SNB-75 CNS.
Experiment [3] relates to SNB-19 CNS.
Experiment [4] relates to U251 CNS.
For experiment [5], the system named is PC-3 prostate.
Experiment [6] has as its system SK-MEL-5 melanoma.
Experiment [7] deals with UACC-62 melanoma.
Experiment [8] has as its system LOX IMVI melanoma.
For experiment [9], the system named is SK-MEL-28 melanoma.
Experiment [10] concerns SK-MEL-2 melanoma.
The test system of experiment [11] is SN12C renal.
The subject of experiment [12] is UO-31 renal.
Experiment [13] deals with TK-10 renal.
The subject of experiment [14] is ACHN renal.
The subject of experiment [15] is A498 renal.
For experiment [16], the system named is CCRF-CEM leukemia.
For experiment [17], the system named is MOLT-4 leukemia.
In experiment [18] the test system is CAKI-1 renal.
The test system of experiment [19] is SR leukemia.

Turning to `C(CCCC1=NCCO1)CCCC1=NCCO1`, the growth in [1] was 118%; in [2] it was 77.5%; in [3] it was 97.8%; in [4] it was 97.9%; in experiment [5], 98%; in experiment [6] it was 99.7%. The growth in [7] was 93%; in [8] it was 94%; in [9] it was 95.4%; in [10] it was 98.3%; in experiment [11], 102%; in [12] it was 90.9%. The growth in experiment [13] is 110%; in experiment [14] it was 105%; in [15], 101%; in experiment [16], 104%; in experiment [17], 105%.
In the case of `CC(=O)c1nc2ccccc2n1CCNC(N)=O`, the growth in experiment [1] was 35.9%; in experiment [2], 24%; in experiment [3], 91.7%; in experiment [4] it was 69.8%; in experiment [5], 72%; in [6], 82.7%. Further, the growth in experiment [7] was 86.6%; in experiment [8], 62.4%; in experiment [9] it was 89.6%; in [10], 84%; in experiment [11] it was 89.6%; in experiment [12] it was 78.8%. The growth is 91.3% in experiment [14]; 105% in experiment [18]; 78.8% in experiment [15]; 68.3% in experiment [16]; 77.2% in [17]; 43.5% in experiment [19].
For the compound `Cn1c(N)c(N=Nc2ccc(S(=O)(=O)Nc3nccs3)cc2)c(=O)n(C)c1=O`, the growth in experiment [1] is 107%; in experiment [2], 94.1%; in [3], 104%; in [4] it was 99.2%; in [5], 90.5%; in [6], 104%. Further, the growth in [7] is 106%; in experiment [8], 89.4%; in experiment [9] it was 112%; in [10] it was 92.4%; in experiment [11] it was 97%; in experiment [12], 68.6%. Further, the growth in experiment [13] was 98.7%; in [14], 102%; in experiment [15], 96.9%; in [16] it was 95.8%; in experiment [17] it was 92.6%; in experiment [19] it was 95.2%.
Take `COc1cc(Cl)cc(-c2nn(-c3cccc(NC(=O)c4ccc(Cl)c(Cl)c4)c3)cc2-c2ccncc2)c1`: the growth in experiment [1] is 56.4%; in [2], 50.6%; in experiment [3] it was 71.6%; in [4], 64.1%; in experiment [5] it was 34%; in [6], 78.5%. The growth is 75.4% in experiment [7]; 72.8% in [8]; 87.7% in [9]; 78.4% in [10]; 69.6% in experiment [11]; 43.5% in experiment [12]. Also, the growth is 104% in experiment [13]; 63.9% in experiment [14]; -0.943% (active) in [15]; 59.2% in experiment [16]; 54.9% in [17]; 43.6% in [19].
Take `COc1cc2cc3c(nc2cc1OC)CCN3Cc1ccc(NC(=O)Nc2ccc(F)cc2F)cc1`: the growth in [1] is 103%; in experiment [2], 86.4%; in experiment [3] it was 76.8%; in experiment [4] it was 91.8%; in experiment [5], 68.8%; in [6] it was 86.1%. The growth was 69% in experiment [7]; 88.6% in experiment [8]; 95.7% in experiment [9]; 88.2% in experiment [10]; 79.9% in experiment [11]; 68.9% in experiment [12]. Besides, the growth is 94.6% in [13]; 85.2% in experiment [14]; 49.4% in [15]; 71.7% in experiment [16]; 58.9% in [17]; 62.1% in [19].
Take `COc1ccc2c(c1)O/C(=C\c1ccc([N+](=O)[O-])s1)C2=O`: the growth in experiment [1] is -12.3% (active); in [2], 55.5%; in [3] it was 67.3%; in [4] it was 14.7%; in experiment [5], 14%; in experiment [6], 60%. The growth was 30.6% in experiment [7]; 15.7% in [8]; 81.4% in [9]; 55.3% in [10]; 41.6% in experiment [11]; 24% in experiment [12]. Further, the growth is 42.5% in experiment [13]; 25.4% in experiment [14]; 85.1% in [15]; 10.1% in experiment [16]; 10.7% in experiment [17]; 12.1% in [19].
As to `O=c1[nH]c(-c2ccc(Cl)cc2)nc2sc3c(c12)CCCC3`, the growth in experiment [1] was 106%; in experiment [2], 57.9%; in [3], 76.6%; in [4], 54.3%; in experiment [5], 93.2%; in [6], 75.9%. The growth in experiment [7] is 55.8%; in experiment [8], 48.9%; in experiment [9], 107%; in experiment [10] it was 102%; in [11] it was 52.5%; in experiment [12], 78.8%. Also, the growth in experiment [14] is 53.3%; in experiment [18], 13.4%; in [15], 86.6%; in experiment [16], 12.3%; in experiment [17], 49.4%; in experiment [19], 0.705% (active).
As for `CC(=O)c1nc2ccccc2n1CCN1CCN(C)CC1`, the growth was -3.6% (active) in experiment [1]; 6.87% (active) in experiment [2]; 73.7% in [3]; 28.4% in experiment [4]; 33.4% in experiment [5]; 38.5% in experiment [6]. Besides, the growth is 50.7% in [7]; 36.7% in experiment [8]; 48% in experiment [9]; 25.4% in experiment [10]; 46.7% in experiment [11]; 53.1% in [12]. Further, the growth is 78% in experiment [14]; 94.1% in [18]; 36.6% in [15]; 3.66% (active) in experiment [16]; 49.9% in experiment [17]; 6.52% (active) in experiment [19].
